RORgamma inh: inhibitors of mouse ROR gamma transcriptional activity; P51450; Drosophila S2 Gal4-RORgamma UAS-luciferase reporter, 20 h; Potency, µM (doses to about 53.6 µM), actives largely listed as inhibitors; 310,000 tested, 5.4% active; further: nearly all actives have a fitted effect of over 60% in size
Target sequence (P51450 whole entry, looked up, the tested form may be a part): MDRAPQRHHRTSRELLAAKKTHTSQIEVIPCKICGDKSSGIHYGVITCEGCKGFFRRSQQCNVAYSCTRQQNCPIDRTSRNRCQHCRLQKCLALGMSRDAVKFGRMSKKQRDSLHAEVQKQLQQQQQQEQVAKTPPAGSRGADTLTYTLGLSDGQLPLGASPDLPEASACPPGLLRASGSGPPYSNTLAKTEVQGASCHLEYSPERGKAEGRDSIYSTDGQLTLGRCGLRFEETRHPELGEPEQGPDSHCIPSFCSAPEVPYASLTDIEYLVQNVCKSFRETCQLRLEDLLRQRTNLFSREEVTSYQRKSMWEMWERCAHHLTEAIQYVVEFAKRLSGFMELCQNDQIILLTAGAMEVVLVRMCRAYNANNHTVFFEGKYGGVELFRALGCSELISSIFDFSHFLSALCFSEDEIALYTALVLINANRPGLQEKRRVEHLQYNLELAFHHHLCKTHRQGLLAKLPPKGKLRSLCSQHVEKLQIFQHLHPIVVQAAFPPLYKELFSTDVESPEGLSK
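Drosophila S2 cells stably expressing Gal4-DBD/mouse RORγ fusion under metallothionein promoter plus UAS-luciferase; compound 1 h, then 700 uM CuSO4 induction for 20 h at ambient temperature; inhibition read as reduced luminescence.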
ELG1 repair inh: blocks ELG1-dependent DNA repair in HEK293T cells. HEK293T ELG1-luciferase reporter, luminescence, 16 h; DNA damage induced by 5-fluorouridine. Potency, µM (top dose mostly 46.1 µM), actives largely listed as inhibitors. 330,000 tested, 2.3% active. AID 504467; further: nearly all actives have a fitted effect of over 55% in size
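Luminescence from the luciferase reporter, measured 30 min after ONE-Glo reagent at room temperature, was the read-out. Beforehand, 2,000 cells per well were exposed for 16 hr at 37 °C to 5-fluorouridine together with compound or vehicle.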
VP16 counter: Gal4-VP16 reporter inhibition counter-screen. Drosophila S2 Gal4-VP16 UAS-luciferase, luminescence, 20 h. Potency, µM (doses to about 53.6 µM), most hits filed as inhibitors. 310,000 tested, 3.5% active;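 further: Gal4-VP16 expression switched on by copper sulfate through the metallothionein promoter; nearly all actives have a fitted effect of over 50% in size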
TDP1 cell noCPT: qHTS for Inhibitors of human tyrosyl-DNA phosphodiesterase 1 (TDP1): qHTS in cells in absence of CPT; DT40 Tdp1-/- hTDP1 cells, no CPT, ATP luminescence, 48 h; Potency, µM (doses to about 46.2 µM), actives largely listed as inhibitors; 420,000 tested, 15% active; AID 686978, 2013; further: nearly all actives have a fitted effect of over 55% in size
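Cells were dispensed at 400 per well, compounds added by pin tool, plates incubated ≥48 hr at 37 °C, then CellTiter-Glo added for 30 min at room temperature before luminescence reading. Line: DT40 Tdp1-/- complemented with hTDP1; camptothecin omitted.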
IL1B secr inh: inhibitors of inflammasome signaling (IL-1 beta secretion). THP-1 LPS/ATP IL-1B secretion, AlphaLISA, 16 h; hits give low values. activity change, % at 57.5 µM. 360,000 tested, 4.7% active. AID 743279; in the data active means activity change below about -50%; inconclusive means mostly about -30% to -49%
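Secreted IL-1B measured by AlphaLISA bead assay after 16 h compound exposure of THP-1 cells; compounds (final up to 57.5 uM) added 1 h before LPS (250 ng/mL) and ATP (1.25 mM) stimulation; lower signal means less secretion.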
DT40 TDP1 CPT: growth inhibition of DT40 Tdp1-/-;hTDP1 cells with camptothecin (screen for TDP1 inhibitors). chicken DT40 Tdp1-/-;hTDP1 cells + 20 nM CPT, ATP luminescence, 48 h. Potency, µM (highest dose often 46.2 µM), most hits filed as inhibitors. 420,000 tested, 12% active; further: nearly all actives have a fitted effect of over 55% in size
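Cell growth measured by CellTiter-Glo luminescence after a minimum 48 h, 37 C compound exposure with 20 nM CPT in Tdp1-knockout DT40 cells stably expressing hTDP1, seeded 400/well; qHTS titration format.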
Numbers stand for hits; n = inactive; u = inconclusive; x = no result given; [ ] = dose if it differs, or a comment. In the library only some 21% were active in any assay of this set; here they are far more common. Unless noted, the call rests on the fitted dose curve; in most records, active means well fitted curve in the direction sought with a large enough effect; inconclusive means small, poorly fitted or top-dose-only effect, or another doubt; inactive means no such curve, though single readings can be large; an effect the other way counts as inactive or inconclusive.

SMILES | RORgamma inh | ELG1 repair inh | VP16 counter | TDP1 cell noCPT | IL1B secr inh | DT40 TDP1 CPT
C=CCNC(=O)Nc1ccc(Br)cc1Cl | n | u | n | u | n | n
Cc1ccc(-c2cc3ccccc3nc2N)cc1 | u | u | u | 26µM | n | 16µM
COCCn1c(SCC(=O)N(C(C)C)C(C)C)nnc1-c1cc2ccccc2cc1O | n | u | n | 21µM | n | u
Cc1cn2c(=O)c(S(=O)(=O)N3CCN(c4cc(Cl)ccc4C)CC3)c(C)nc2s1 | x | x | x | n | x | n
CN1CCN(S(=O)(=O)c2cccc(C(=O)N(C)Cc3cccs3)c2)CC1 | x | n | x | n | n | n
CCC(CC)C(=O)Nc1nc(-c2ccc3c(c2)CCN3C(=O)C2CC2)c(C)s1 | n | 21µM | n | 23µM | n | u
O=C(CC(=O)N/N=C\c1ccccc1)NCCc1ccccc1 | n | n | n | n | n | n
Cc1ccc(OCCN2C(=O)C(=O)c3cc(C)ccc32)cc1 | n | n | n | u | n | 0.92µM
CC(=O)Nc1cccc(-c2ccnc3c2CC(C)(C(=O)Nc2cccc(C(C)=O)c2)O3)c1 (stereo not given) | x | x | x | 6.5µM | n | 5.8µM
Cc1ccc(O)c(-c2cc(-c3ccccc3F)[nH]n2)c1 | u | u | u | u | n | u
Cn1c(NCCN2CCCC2)nc2cc(-c3cccc(C(F)(F)F)c3)sc2c1=O | x | x | x | u | n | u
Cc1ccc(C)c(NC(=O)C2CCCN(c3cnccn3)C2)c1 (stereo not given) | n | n | n | n | n | n
CC(C)c1ccc(OC(=O)c2ccc3c(=O)n4c(nc3c2)CCC4)cc1 | x | n | x | u | n | u
CN(C(=O)COC(=O)c1cccs1)c1ccccc1 | x | x | x | n | n | n
COc1ccc(-c2cc(OC(=O)c3ccccc3C)c3c(C)oc(C)c3c(=O)c2)cc1 | x | x | x | 16µM | x | u
CCCCn1c(SCC(=O)Nc2ccc(F)cc2)nc2c(sc3ccccc32)c1=O | x | x | x | n | x | n
OC1(c2ccc(Cl)c(Cl)c2)C[n+]2ccccc2N1Cc1ccccc1 (stereo not given) | n | u | n | 18µM | -85 | 13µM
CC(C(=O)NC1C=CS(=O)(=O)C1)N1C(=O)/C(=C\c2ccccc2)SC1=S (stereo not given) | n | n | u | u | -62 | u
COc1ccccc1/C=N/NC(=O)CC(=O)NCc1ccccc1 | n | u | n | n | -51 | n
CCOc1ccc(OCCNC(=O)c2ccc3c(c2)nnn3CC)cc1 | x | n | x | n | n | n
O=C(NC(=S)Nc1cccnc1)c1cccc(Br)c1 | u | n | u | n | n | n
COc1ccccc1NC(=O)CSc1oc(-c2ccco2)nc1S(=O)(=O)c1ccc(C)cc1 | x | x | x | u | x | 23µM
C=Cc1ccc(Cn2c(C)c(C(=O)NCc3ccc(C#N)cc3)sc2=O)cc1 | x | x | x | 16.4µM | u | 16.4µM
COc1cc(/C=N/NC(=O)c2cc(-c3c(C)nn(-c4ccccc4)c3C)n[nH]2)ccc1O | u | u | n | u | n | 23.1µM
CC(=O)c1ccc(NC(=O)c2ccc(CN3C(=O)CCn4nc(C)cc43)cc2)cc1 | x | x | x | n | x | n
Cc1nc(N)nc(N)c1-c1ccc([N+](=O)[O-])cc1 | x | x | x | 1.5µM | n | u
CCCCC(CCC(=O)Nc1nccs1)C(=O)O (stereo not given) | n | u | n | n | n | n
Cc1ccccc1C(=O)Nc1ccc2nc(SCC(=O)N3CCc4ccccc43)sc2c1 | x | x | x | 3.7µM | x | 5.2µM
Cc1ccc(CSc2ncc(Cl)c(C(=O)Oc3ccc(F)cc3)n2)cc1 | x | x | x | n | x | n
O=[N+]([O-])c1cccc(S(=O)(=O)Nc2ccc(S(=O)(=O)N3CCCC3)cc2)c1 | x | x | x | n | n | n

Source: PubChem (National Center for Advancing Translational Sciences (NCATS))
